Measurements: PubChem BioAssay AID504370 (National Center for Advancing Translational Sciences (NCATS), 2011)
The list shows a part of the results. Inconclusive results are not listed. Calls follow the shape of the dose curve; as a rule, active = well fitted inhibition curve with a large enough effect; inconclusive = small, poorly fitted or top-dose-only effect; inactive = flat fitted curve, though single readings scatter.

Experiment: qHTS Assay for Compounds Blocking the Interaction Between CBF-beta and RUNX1 for the Treatment of Acute Myeloid Leukemia: ME-1 cellular proliferation
Details: ME-1 cell proliferation, ATP luminescence, 48 h; series mostly up to 56.1 µM; activity change, negative = inhibition: at the top concentration
Source text: NIH Chemical Genomics Center [NCGC]
NIH Molecular Libraries Probe Production centers Network [MLPCN]
Assay Submitter (PI): Paul Liu
Core Binding Factor (CBF) abnormalities are associated with 20-25% of all acute myeloid leukemias (AML), of which 5-10% are further sub classified as acute myelomonocytic leukemia with eosinophilia, also known as M4Eo in the FAB classification scheme. This subtype of leukemia is usually associated with chromosome 16 inversion (p13:q22). Chromosome 16 inversion results in formation of the fusion oncogene CBFB-MYH11, which encodes the fusion protein CBF-beta-SMMHC.
It has been hypothesized that the interference of CBF-beta and RUNX1 binding could have therapeutic implications for patients with CBF mediated leukemias. We developed a CBF-beta and RUNX1 binding assay in AlphaScreenTM format and optimized it for high throughput screening to search for inhibitors. The goal of this project is to screen MLPCN's compound collection (MLSMR) for identifying the inhibitors of the interaction between CBF-beta and RUNX1 proteins as research probes. If these probes work well in the animal models, the ultimate goal of this project is to development a new drug treatment for this disease.
The present assay assesses compounds ability to slow cellular proliferation in a CBFb dependent cell line, ME-1.
2uL/well media was dispensed per well into 1536-well white solid-bottom plates using Multidrop Combi dispenser. Subsequently, 23 nL/well compound solutions or DMSO controls were dispensed to the assay plates via a pintool workstation. The cells were grown in T225 flasks to 70% confluence under a standard cell culture condition (ATCC), detached with 0.25% Trypsin/EDTA, and seeded at 250 cells/well in 5uL medium (Dulbecco's Modified Eagle Medium, 10% fetal bovine serum, 1x penicillin/streptomycin).

Activity change, negative = inhibition, inactive:
N#Cc1ccc(C(c2ccc(C#N)cc2)n2cncn2)cc1 -9.58% [at 25.6 µM]
CC[N+](C)(CC)CCC[n+]1c(-c2ccccc2)c2cc(N)ccc2c2ccc(N)cc21 -22.9%
COc1cc(C(=S)NCc2ccccc2)cc(Br)c1O 3.26% [at 25.6 µM]
O=C(OCC1O[C@@H](OC(=O)c2cc(O)c(O)c(O)c2)[C@@H](OC(=O)c2cc(O)c(O)c(O)c2)[C@@H](OC(=O)c2cc(O)c(O)c(O)c2)[C@@H]1OC(=O)c1cc(O)c(O)c(O)c1)c1cc(O)c(O)c(O)c1 (stereo not given in full) -15.4%
CC(C)C(N)C(=O)OCCOCn1cnc2c(=O)[nH]c(N)nc21 (stereo not given) -4.01%
